From PubChem BioAssay
The list is not random: actives were taken first. Their share in the collection is about 10%.
Luc counter: blocks Kinase-Glo luciferase, a counter-screen artifact; Q27757; Kinase-Glo luciferase, ATP luminescence, 8 min; Potency, µM (doses to about 38.3 µM), for inactives: at the top dose activity change, negative = inhibition, most hits filed as inhibitors; 200,000 tested, 0.28% active; active means well fitted inhibition curve with a large enough effect; inconclusive means small, poorly fitted or top-dose-only effect; further: potency means the concentration at half of the fitted maximal effect; nearly all actives have a fitted effect of over 60% in size
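Luminescence was the read-out, taken after 8-minute incubation at ambient temperature. Luciferase turned over luciferin with 10 uM ATP in imidazole pH 7.2 buffer containing KCl, MgCl2, Tween 20 and BSA.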
ALDH1A1 block: blocks purified human ALDH1A1 activity; P00352; Purified ALDH1A1, NADH fluorescence, propionaldehyde substrate; Potency, µM (highest dose often 75.3 µM), inactives show at the highest dose activity, negative = inhibition, usual class: inhibitors; 220,000 tested, 7.3% active; AID 1030;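 further: potency means the concentration at half of the fitted maximal effect; plate controls were no enzyme wells and a reference inhibitor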
IMPase inh: cell-permeable inhibitors of inositol monophosphatase (IMPase) | AID 901 | inhibition (IP1 accumulation), % at 46.1 µM | 120,000 tested, under 10 active | P97697 | CHO-M1 cells, IP1 accumulation, HTRF TR-FRET ratio; active means well fitted curve in the direction sought with a large enough effect in the signal ratio, not every such curve was filed as active; inconclusive means small, poorly fitted or top-dose-only effect, or a change in a side signal; inactive means no such curve, though single readings can be large or run the other way; the % refers to the signal ratio;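 further: cells stimulated with carbachol in lithium chloride buffer; plate controls were DMSO basal wells for no effect and reference inhibitor wells for full effect; higher means more IMPase inhibition seen as more IP1 and lower FRET ratio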
Target sequence (P97697 whole entry, looked up): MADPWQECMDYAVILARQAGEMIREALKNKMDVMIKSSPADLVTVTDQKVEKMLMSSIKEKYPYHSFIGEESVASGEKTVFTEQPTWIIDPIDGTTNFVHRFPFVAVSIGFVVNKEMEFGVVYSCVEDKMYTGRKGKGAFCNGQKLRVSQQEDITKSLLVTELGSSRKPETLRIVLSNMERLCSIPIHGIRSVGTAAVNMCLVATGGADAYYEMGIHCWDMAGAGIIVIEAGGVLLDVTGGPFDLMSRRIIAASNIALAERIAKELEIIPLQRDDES
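Measured: the HTRF emission ratio (665/620 nm) plus the 620 nm donor channel, each fitted to the Hill equation to give AC50. Cells were CHO-M1 given compounds up to 46 uM and a 30 min carbachol stimulation at 37C.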
PNC inhibitor: perinucleolar compartment assembly inhibition | PC3M PTB-GFP, PNC prevalence imaging, 16 h; hits give low values | 140,000 tested, 3.1% active | AID 2417 | activity change (PNC), negative = inhibition, % at 10 µM;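 active means readout at or below -70, meaning at least 70% loss of cells showing the perinucleolar compartment, a nuclear body marking cancer cells; inconclusive means readout between -30 and a set limit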;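 further: plate controls were DMSO wells for no effect and camptothecin positive control wells for full effect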
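PC3M cells stably expressing PTB-GFP, 750–1000 cells/well, treated 16 h at 37 °C with compound (23 nl of library stock), in duplicate. After paraformaldehyde fixation and Hoechst stain, imaged at 20x; PNC prevalence scored by image analysis.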
Lamin A splicing: LMNA splicing modulation. HeLa LMNA splicing GFP/RFP minigene ratio, 48 h. Potency, µM (highest dose often 46.1 µM), inactives show at the highest dose ratio change, negative = inhibition, usual class: inhibitors. 200,000 tested, 0.01% active. AID 1487; active means well fitted inhibition curve with a large enough effect in the signal ratio, with a control signal flat, not every such curve was filed as active; inconclusive means small, poorly fitted or top-dose-only effect, or effect the other way, or a change in a side signal; the % refers to the signal ratio; further: potency means the concentration at half of the fitted maximal effect
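Read-out is the ratio of GFP to DsRed2 object intensity, acquired by 488 nm laser-scanning cytometry on HeLa lamin A-EGFP minigene reporter cells. Compound incubation 48 hrs at 37 °C in Opti-MEM with 2% FBS; DMSO 0.5% final.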
HPGD inh: inhibitors of human 15-hydroxyprostaglandin dehydrogenase (HPGD); P15428; purified HPGD, NADH fluorescence kinetic, PGE2 substrate; Potency, µM, for the others: at the top dose activity change, negative = inhibition, most hits filed as inhibitors; 150,000 tested, 4.3% active; AID 894; further: potency means the concentration at half of the fitted maximal effect
Target sequence (P15428 whole entry, looked up): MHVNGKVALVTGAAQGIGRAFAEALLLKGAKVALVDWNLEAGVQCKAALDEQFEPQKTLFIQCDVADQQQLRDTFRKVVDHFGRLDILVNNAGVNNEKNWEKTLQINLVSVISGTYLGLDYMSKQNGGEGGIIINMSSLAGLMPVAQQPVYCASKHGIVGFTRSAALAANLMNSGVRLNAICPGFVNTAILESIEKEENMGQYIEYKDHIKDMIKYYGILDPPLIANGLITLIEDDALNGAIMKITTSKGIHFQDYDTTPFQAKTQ
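20 nM HPGD preincubated 15 min at room temperature with compound in 50 mM Tris-HCl pH 8, 0.01% Tween 20. Started with 1 mM NAD+ and 30 uM prostaglandin E2; NADH fluorescence (360/450 nm) read 5 times over 30-s intervals, last minus first.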
Numbers without * were called inactive; [ ] = dose if it differs, or a comment. Unless noted, the call rests on the fitted dose curve; in most records, active means well fitted inhibition curve with a large enough effect (not every such curve was filed as active); inconclusive means small, poorly fitted or top-dose-only effect, or another doubt; inactive means no such curve, though single readings can be large or run the other way. Unless noted, on the % scale 0 is the no-effect control and ±100 the full control effect.

For COCCn1c(C)cc(C(=O)CSc2ccc3ccccc3n2)c1C the results were Luc counter -2.0%, ALDH1A1 block 4.6%, IMPase inh 11.6, PNC inhibitor 19.2, Lamin A splicing inconclusive and HPGD inh -27.1%.
For CC1(C)CC(=O)C=C(Nc2cc(-c3ccccc3)[nH]n2)C1 the results were Luc counter -1.0%, ALDH1A1 block 4.47µM*, IMPase inh 8.5, PNC inhibitor 7.6, Lamin A splicing -9.7% and HPGD inh -5.8%.
`CCOc1ccc(C(CC(=O)O)NC(=O)c2cccs2)cc1` (centres undefined) gave Luc counter 2.4%, ALDH1A1 block 4.7%, PNC inhibitor 8.4, Lamin A splicing inconclusive and HPGD inh -14.4%.
O=C(COc1ccc(Cl)cc1Cl)NC(=S)N1CCCc2ccccc21 was read as Luc counter 1.9%, ALDH1A1 block 7.51µM*, IMPase inh 6.7, PNC inhibitor -0.7, Lamin A splicing inconclusive and HPGD inh 22.4µM*.
Screening CCOC(=O)c1sc(=S)n(C)c1NC(=O)c1ccc(F)cc1 returned Luc counter -2.0%, ALDH1A1 block 2.51µM*, IMPase inh 7.1, PNC inhibitor 67.7, Lamin A splicing -14.2% and HPGD inh 7.94µM*.
O=C(O)c1ccccc1-c1ccc(/C=c2\sc3nc4cc(Br)cnc4n3c2=O)o1 was read as Luc counter -3.1%, ALDH1A1 block 22.4µM*, IMPase inh 7.4, PNC inhibitor inconclusive, Lamin A splicing -1.4% and HPGD inh 31.6µM*.
Cc1[nH][nH]c(=O)c1C(c1ccc(-c2ccc(Cl)c(Cl)c2)o1)c1c(C)[nH][nH]c1=O was read as Luc counter -3.1%, ALDH1A1 block 10µM*, IMPase inh 0.1, PNC inhibitor -3.4, Lamin A splicing -10.3% and HPGD inh inconclusive.
`N#Cc1c(NC(=O)CCC(=O)O)ccc2ccccc12` gave Luc counter -4.0%[7.66 µM], ALDH1A1 block 1.1%[13.5 µM] and HPGD inh -10.2%.
For CC(C)(C)CNCCO the results were Luc counter -0.7%[7.66 µM], ALDH1A1 block 10.6%[13.5 µM] and HPGD inh -1.5%.
For O=C(O)/C(=C\c1ccccc1Cl)c1ccc(S(=O)(=O)N2CCCCC2)s1 the results were ALDH1A1 block inconclusive, IMPase inh -13.3, PNC inhibitor -23.3 and Lamin A splicing -24.2%.
Clc1ccc2nnnc(-c3ccccc3)c2c1 was read as Luc counter 1.5%, ALDH1A1 block 5.4%, PNC inhibitor -97.6*, Lamin A splicing inconclusive and HPGD inh -0.1%.
`CCCC(=O)Nc1nc(C)c(-c2csc(Nc3ccccc3C)n2)s1` gave Luc counter 1.4%, ALDH1A1 block 10µM*, IMPase inh -1.9, PNC inhibitor 67.8, Lamin A splicing 3.8% and HPGD inh 31.6µM*.
CS(=O)(=O)N(CC(=O)NCc1ccccn1)Cc1ccc(Cl)cc1 was read as Luc counter 0.1%, ALDH1A1 block 7.94µM*, IMPase inh 8.9, PNC inhibitor inconclusive, Lamin A splicing 1.3% and HPGD inh -0.5%.
NC(=O)c1ccsc1NC(=O)C1CCCN1S(=O)(=O)c1ccc(Cl)cc1 (centres undefined) was read as Luc counter -0.7%, ALDH1A1 block inconclusive, IMPase inh -0.2, PNC inhibitor 67.4, Lamin A splicing -15.0% and HPGD inh inconclusive.
For COc1cccc(Cn2c(=O)n(CC3CCC(C(=O)N4CCOCC4)CC3)c(=O)c3sccc32)c1 (centres undefined) the results were Lamin A splicing -4.1%[46 µM].
Screening COc1ccccc1N1C(=O)CC(Sc2n[nH]c(-c3cccc(C)c3)n2)C1=O (centres undefined) returned Luc counter 0.4%, ALDH1A1 block 2µM*, PNC inhibitor 27.9, Lamin A splicing -0.5% and HPGD inh inconclusive.
CCCS(=O)(=O)c1nc(S(=O)(=O)c2ccc(C)cc2)c(NCc2ccco2)s1 was read as Luc counter 0.4%, ALDH1A1 block inconclusive, IMPase inh 4.8, PNC inhibitor 2.6, Lamin A splicing 1.3% and HPGD inh -5.4%.
CC(C)[C@@H](CC(=O)N[C@@H]1CCNC[C@H]1C(=O)N[C@H](CC(=O)N[C@@H](CCC(=O)O)CC(=O)O)Cc1c[nH]c2ccccc12)NC(=O)C[C@H](CO)NC(=O)[C@@H]1CNCC[C@H]1N was read as Luc counter 0.9%, ALDH1A1 block -7.2% and HPGD inh -6.4%.
Screening O=C(CSc1nc2ccccc2s1)NC(=O)NCc1ccco1 returned Luc counter -1.5%, ALDH1A1 block 31.6µM*, IMPase inh 3.8, PNC inhibitor -26.1, Lamin A splicing -1.6% and HPGD inh 25.1µM*.
COc1ccc(CONc2ncnc3nonc23)cc1[N+](=O)[O-] was read as Luc counter 0.9% and ALDH1A1 block 14.1µM*.
`CC(=O)NC1=NN(C(C)=O)C(c2ccccc2)S1` (centres undefined) gave Luc counter 0.9%, ALDH1A1 block -14.2% and Lamin A splicing 15.4%[46 µM].
For Cc1ccc(C(=O)c2c[nH]c(C(=O)NCc3cccnc3)c2)cc1 the results were Luc counter 1.0%, ALDH1A1 block inconclusive, IMPase inh 2.0, PNC inhibitor 14.4, Lamin A splicing inconclusive and HPGD inh 25.1µM*.
Screening CCCCC/C=C\C/C=C\C/C=C\C/C=C\CCCCCC(=O)NCCCC(=O)O returned Luc counter -0.3%, ALDH1A1 block -6.0% and HPGD inh -4.4%.
Screening O=C(CN(Cc1cccs1)C(=O)CNS(=O)(=O)c1ccccc1)NCc1ccco1 returned Luc counter 5.1%, ALDH1A1 block 20µM*, IMPase inh 7.3, PNC inhibitor inconclusive, Lamin A splicing -12.4% and HPGD inh -4.7%.
For COc1ccc(NC(=O)c2ccc(-c3nn(C)c(=O)c4ccccc34)cc2)cc1 the results were Luc counter 4.9%, ALDH1A1 block 4.8% and Lamin A splicing inconclusive.
Screening C=CCC1C=CC(Oc2ccc(OC)cc2)C(CO)O1 (centres undefined) returned ALDH1A1 block 7.7%[13.5 µM].
`COc1ccc(Cc2ccc3[nH]c(=O)cc(C)c3c2)cc1S(=O)(=O)O` gave Luc counter -2.4%[7.66 µM], ALDH1A1 block 0.9%[13.5 µM] and HPGD inh -7.2%.
For O=[N+]([O-])c1ccc2c(c1)nc1n2CCCCC1 the results were Luc counter -0.7%, ALDH1A1 block 0.2% and Lamin A splicing -3.9%[46 µM].
